Source: PubChem BioAssay (EPA / NIEHS)
The source made the active and inactive calls. Rule for the calls: active = hit-call score of the fitted dose curve at least 0.9, where 1 is the maximum; inactive = score below 0.9.

How the values were obtained:
[1] = BSK_hDFCGF_SRB: Viability Assessment in the BioMAP Diversity Plus: hDFCGF Assay (AID 2283061); settings: primary human foreskin fibroblasts;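 note: cells exposed to compound for 24 h before the read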
Procedure, shortened: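 Viability was read as total protein: after 10% TCA fixation, wells were stained with 0.1% sulforhodamine B and read at 560 nm. Primary human foreskin fibroblasts were dosed for 24 h, with bidirectional fitting versus DMSO.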

[2] = read-out: TIMP metallopeptidase inhibitor 1 (TIMP1), TIMP1 (gene 7076); assay: BSK_hDFCGF_TIMP1: BioMAP Diversity Plus: hDFCGF Assay for TIMP metallopeptidase inhibitor 1 (TIMP1) Biomarker Activity (AID 2283062); settings: primary human foreskin fibroblasts; actives raise or lower the signal
Procedure, shortened: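 TIMP-1 measured by ELISA 24 h after chemical dosing of primary human skin fibroblasts, with gain or loss fitted relative to DMSO. Parallel SRB staining (560 nm) monitored overt cytotoxicity.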

[3] = read-out: Monokine induced gamma interferon (MIG), CXCL9 (gene 4283); assay: BSK_hDFCGF_MIG: BioMAP Diversity Plus: hDFCGF Assay for Monokine induced gamma interferon (MIG) Biomarker Activity (AID 2283063); settings: primary human foreskin fibroblasts; actives raise or lower the signal
Procedure, shortened: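 Human primary foreskin fibroblasts in the hDFCGF system, exposed to test chemical for 24 h; MIG measured by ELISA. Bidirectional curve fitting against DMSO negative control as activity baseline.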

[4] = read-out: Matrix Metallopeptidase 1 (MMP1), MMP1 (gene 4312); assay: BSK_hDFCGF_MMP1: BioMAP Diversity Plus: hDFCGF Assay for Matrix Metallopeptidase 1 (MMP1) Biomarker Activity (AID 2283064); settings: primary human foreskin fibroblasts; actives raise or lower the signal
Procedure, shortened: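 Primary human foreskin fibroblasts in the hDFCGF system were dosed with test chemical, and MMP1 was measured by ELISA 24 h later. Values come from bidirectional curve fitting against the DMSO baseline.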

[5] = read-out: Vascular cell adhesion molecule 1 (VCAM1), VCAM1 (gene 7412); assay: BSK_hDFCGF_VCAM1: BioMAP Diversity Plus: hDFCGF Assay for Vascular cell adhesion molecule 1 (VCAM1) Biomarker Activity (AID 2283065); settings: primary human foreskin fibroblasts; actives raise or lower the signal;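 for AC50: VCAM-1 protein level quantified by ELISA after 24 h chemical exposure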
Procedure, shortened: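 ELISA readout of VCAM-1 on human dermal fibroblast primary cultures, 24 h after chemical exposure. Gain or loss of signal fitted in both directions against DMSO baseline.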

[6] = read-out: Plasminogen activator inhibitor-1 (PAI1), SERPINE1 (gene 5054); assay: BSK_hDFCGF_PAI1: BioMAP Diversity Plus: hDFCGF Assay for Plasminogen activator inhibitor-1 (PAI1) Biomarker Activity (AID 2283066); settings: primary human foreskin fibroblasts; actives raise or lower the signal
Procedure, shortened: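 Human foreskin fibroblast primary cells, 24 h chemical exposure; PAI-1 measured by ELISA. Bidirectional fitting relative to DMSO; parallel cultures stained with SRB for total protein to flag overt cytotoxicity.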

[7] = read-out: Intercellular Adhesion Molecule 1 (ICAM1), ICAM1 (gene 3383); assay: BSK_KF3CT_ICAM1: BioMAP Diversity Plus: KF3CT Assay for Intercellular Adhesion Molecule 1 (ICAM1) Biomarker Activity (AID 2283067); settings: primary human keratinocytes with fibroblasts; actives raise or lower the signal
Procedure, shortened: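 Cell-surface ICAM-1 was measured by ELISA 24 h after dosing primary human skin keratinocytes co-cultured with fibroblasts. Parallel SRB staining tracked overt cytotoxicity. Gain or loss of signal was fitted relative to DMSO.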

[8] = read-out: Interferon-gamma inducible Protein 10 (IP10), CXCL10 (gene 3627); assay: BSK_KF3CT_IP10: BioMAP Diversity Plus: KF3CT Assay for Interferon-gamma inducible Protein 10 (IP10) Biomarker Activity (AID 2283068); settings: primary human keratinocytes with fibroblasts; actives raise or lower the signal
Procedure, shortened: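 KF3CT co-culture (keratinocytes + foreskin fibroblasts), 24 h compound, IP-10 by ELISA; bidirectional fit vs DMSO baseline.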

[9] = BSK_KF3CT_SRB: Viability Assessment in the BioMAP Diversity Plus: KF3CT Assay (AID 2283069); settings: primary human keratinocytes with fibroblasts;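 note: total protein by sulforhodamine B staining as a cytotoxicity measure; read 24 h after compound addition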
Procedure, shortened: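 Human primary keratinocyte plus foreskin fibroblast co-culture exposed to chemicals for 24 h. Total protein measured by 0.1% sulforhodamine B staining after 10% TCA fixation, read at 560 nm; bidirectional fitting versus DMSO baseline.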

[10] = read-out: Interleukin-1 alpha (IL1a), IL1A (gene 3552); assay: BSK_KF3CT_IL1a: BioMAP Diversity Plus: KF3CT Assay for Interleukin-1 alpha (IL1a) Biomarker Activity (AID 2283070); settings: primary human keratinocytes with fibroblasts; actives raise or lower the signal
Procedure, shortened: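 Human keratinocyte plus foreskin fibroblast primary co-culture, sampled 24 h after chemical dosing. IL-1a measured by ELISA; responses fitted bidirectionally against DMSO baseline (negative control), so gain or loss of signal both count.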

[11] = read-out: TIMP metallopeptidase inhibitor 2 (TIMP2), TIMP2 (gene 7077); assay: BSK_KF3CT_TIMP2: BioMAP Diversity Plus: KF3CT Assay for TIMP metallopeptidase inhibitor 2 (TIMP2) Biomarker Activity (AID 2283071); settings: primary human keratinocytes with fibroblasts; actives raise or lower the signal
Procedure, shortened: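 Co-culture of human primary keratinocytes and foreskin fibroblasts, measured 24 h after chemical dosing. TIMP-2 quantified by ELISA and fitted in both directions relative to DMSO. Cytotoxicity checked in parallel cultures by SRB total-protein staining.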

[12] = read-out: Transforming growth factor beta 1 (TGFb1), TGFB1 (gene 7040); assay: BSK_KF3CT_TGFb1: BioMAP Diversity Plus: KF3CT Assay for Transforming growth factor beta 1 (TGFb1) Biomarker Activity (AID 2283072); settings: primary human keratinocytes with fibroblasts; actives raise or lower the signal
Procedure, shortened: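 Human keratinocyte/foreskin fibroblast co-culture; TGF-b1 measured by ELISA 24 h after dosing, fitted bidirectionally versus DMSO. Cytotoxicity checked in parallel cultures by total protein (SRB staining, 560 nm).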

[13] = read-out: C-C motif chemokine 2 (Homo sapiens) (UniProt P13500); assay: BSK_KF3CT_MCP1: BioMAP Diversity Plus: KF3CT Assay for Monocyte Chemoattractant Protein 1 (MCP1/CCL2) Biomarker Activity (AID 2283073); settings: primary human keratinocytes with fibroblasts; actives raise or lower the signal
Procedure, shortened: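 ELISA read-out of MCP-1, 24 h post-dose, in primary human skin keratinocytes co-cultured with fibroblasts. Parallel SRB staining monitors cytotoxicity; changes fitted both directions relative to DMSO.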

[14] = read-out: Matrix Metallopeptidase 9 (MMP9), MMP9 (gene 4318); assay: BSK_KF3CT_MMP9: BioMAP Diversity Plus: KF3CT Assay for Matrix Metallopeptidase 9 (MMP9) Biomarker Activity (AID 2283074); settings: primary human keratinocytes with fibroblasts; actives raise or lower the signal;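 for AC50: MMP9 protein level quantified by ELISA in the co-culture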
Procedure, shortened: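 Keratinocyte plus foreskin fibroblast human primary skin co-culture was dosed with chemical and MMP-9 was quantified by ELISA 24 h later. Bidirectional curve fitting used DMSO as negative control and activity baseline.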

[15] = read-out: urokinase plasminogen activator (uPA), PLAU (gene 5328); assay: BSK_KF3CT_uPA: BioMAP Diversity Plus: KF3CT Assay for urokinase plasminogen activator (uPA) Biomarker Activity (AID 2283075); settings: primary human keratinocytes with fibroblasts; actives raise or lower the signal
Procedure, shortened: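 Human keratinocyte plus foreskin fibroblast primary co-culture exposed to chemical for 24 h. uPA levels were quantified by ELISA, and activity was fitted bidirectionally against a DMSO negative-control baseline.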

CD40, CD40 (gene 958) = assay: BSK_LPS_CD40: BioMAP Diversity Plus: LPS Assay for CD40 Biomarker Activity (AID 2283076); settings: primary human HUVEC with PBMC; actives raise or lower the signal
Procedure, shortened: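 In the LPS system of human endothelial cells with peripheral blood mononuclear cells, CD40 levels were read by ELISA 24 h post-treatment. Signal changes in either direction were fitted against the DMSO baseline, with parallel SRB protein staining.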

[16] = read-out: E-selectin (Homo sapiens) (UniProt P16581); assay: BSK_LPS_Eselectin: BioMAP Diversity Plus: LPS Assay for Eselectin Biomarker Activity (AID 2283077); settings: primary human HUVEC with PBMC; actives raise or lower the signal
Procedure, shortened: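 E-selectin ELISA on LPS-stimulated endothelial cell/PBMC co-cultures, read 24 h post-treatment; gains and losses fitted against DMSO. Parallel SRB staining (0.1% SRB after 10% TCA fixation, 560 nm) flags overt cytotoxicity.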

[17] = read-out: Interleukin-8 (IL8), CXCL8 (gene 3576); assay: BSK_LPS_IL8: BioMAP Diversity Plus: LPS Assay for Interleukin-8 (IL8) Biomarker Activity (AID 2283078); settings: primary human HUVEC with PBMC; actives raise or lower the signal
Procedure, shortened: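 ELISA read-out of IL-8 after 24 h chemical treatment of LPS-activated endothelial/PBMC human primary co-cultures. Changes either up or down relative to DMSO; overt cytotoxicity checked by sulforhodamine B staining in parallel wells.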

[18] = read-out: Interleukin-1 alpha (IL1a), IL1A (gene 3552); assay: BSK_LPS_IL1a: BioMAP Diversity Plus: LPS Assay for Interleukin-1 alpha (IL1a) Biomarker Activity (AID 2283080); settings: primary human HUVEC with PBMC; actives raise or lower the signal
Procedure, shortened: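 Readout is IL-1a level by ELISA, 24 h post-dose, fitted as gain or loss relative to DMSO. System: LPS-activated human primary co-culture of vascular endothelium and peripheral blood mononuclear cells, with parallel SRB total-protein cytotoxicity.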

[19] = BSK_LPS_SRB: Viability Assessment in the BioMAP Diversity Plus: LPS Assay (AID 2283079); settings: primary human HUVEC with PBMC;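 note: total protein by sulforhodamine B absorbance as a cytotoxicity measure; measured one day after compound addition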
Procedure, shortened: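 SRB viability endpoint: cells fixed with 10% TCA, stained with 0.1% SRB, read at 560 nm, 24 h post-dose. HUVEC/PBMC co-culture; signal change in either direction scored relative to DMSO.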

Measured: AC50

E-selectin (Homo sapiens), sequence (P16581 whole entry, looked up): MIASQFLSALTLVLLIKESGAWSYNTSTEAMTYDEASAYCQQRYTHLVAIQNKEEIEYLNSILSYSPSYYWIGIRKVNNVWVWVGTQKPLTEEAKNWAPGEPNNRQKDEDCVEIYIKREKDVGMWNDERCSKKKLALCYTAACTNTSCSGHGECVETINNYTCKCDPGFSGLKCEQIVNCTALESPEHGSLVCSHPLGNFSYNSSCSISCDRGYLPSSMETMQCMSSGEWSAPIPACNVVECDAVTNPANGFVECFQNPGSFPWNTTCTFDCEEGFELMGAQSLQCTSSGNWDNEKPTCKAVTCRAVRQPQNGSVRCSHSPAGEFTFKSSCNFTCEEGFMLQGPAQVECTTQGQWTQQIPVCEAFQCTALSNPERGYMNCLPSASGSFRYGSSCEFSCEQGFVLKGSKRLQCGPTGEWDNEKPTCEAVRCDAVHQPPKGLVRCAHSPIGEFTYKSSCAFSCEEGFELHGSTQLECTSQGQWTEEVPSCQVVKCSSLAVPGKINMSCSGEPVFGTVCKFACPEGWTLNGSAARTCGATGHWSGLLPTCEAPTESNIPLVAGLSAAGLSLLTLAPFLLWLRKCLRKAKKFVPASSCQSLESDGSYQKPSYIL

CC(C)COC(=O)CCCCC(=O)OCC(C)C
inactive: [1] | [2] | [3] | [4] | [5] | [6] | [7] | [8] | [9] | [10] | [11] | [12] | [13] | [14] | [15] | CD40, CD40 (gene 958) | [16] | [17] | [18]

CC(C)(C)c1ccccc1
inactive: [1] | [2] | [3] | [4] | [5] | [6] | [7] | [8] | [9] | [10] | [11] | [12] | [13] | [14] | [15] | CD40, CD40 (gene 958) | [16] | [17] | [18]

O=C1c2c(O)cccc2Cc2cccc(O)c21
active: [1] 7.76 µM | [3] 15.7 µM | [5] 20 µM | [7] 25.1 µM | [8] 28.8 µM | [10] 18.9 µM | [11] 20 µM | [12] 24.6 µM | [13] 20 µM | [14] 10.2 µM | [15] 27.8 µM
inactive: [2] | [4] | [6] | [9] | CD40, CD40 (gene 958) | [16] | [17] | [19] | [18]

Oc1ccccc1O
active: [3] 11.2 µM | [5] 2.5 µM | [7] 4.58 µM | [10] 4.75 µM | [12] 10.4 µM | [13] 1.14 µM | [14] 8.72 µM | [15] 20 µM | CD40, CD40 (gene 958) 7.33 µM | [19] 7.37 µM
inactive: [1] | [2] | [4] | [6] | [8] | [9] | [11] | [16] | [17] | [18]
